Assay results reported in PubChem BioAssay (EPA / NIEHS).
The source made the active and inactive calls. How the source made its calls: active means hit-call score of the fitted dose curve at least 0.9, where 1 is the maximum; inactive means score below 0.9.

read-out: Intercellular Adhesion Molecule 1 (ICAM1), ICAM1 (gene 3383); experiment: BSK_BE3C_ICAM1: BioMAP Diversity Plus: BE3C Assay for Intercellular Adhesion Molecule 1 (ICAM1) Biomarker Activity (AID 2284278); conditions: primary human bronchial epithelial cells;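 further: cell-surface ICAM-1 protein level quantified by ELISA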
Outline: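 Human primary bronchial epithelial cultures; compound added; 24 h incubation; cell-surface ICAM-1 measured by ELISA; signal increase fitted relative to DMSO negative control.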

Compound	outcome
FC(F)C(F)(F)COCC1CO1 (stereo not given)	inactive
FC(F)(F)C(F)(F)C(F)(F)C(F)(F)C(F)(F)C(F)(F)I	inactive
FC(F)(F)COC(OCC(F)(F)F)OCC(F)(F)F	inactive
OCCC(F)(F)C(F)(F)C(F)(F)C(F)(F)F	inactive
C[Si](C)(C)C(F)(F)C(F)(F)C(F)(F)F	inactive
FC(F)=C(F)C(F)(F)C(F)(F)C(F)(F)C(F)(F)C(F)(F)C(F)(F)F	inactive
O=S(=O)(O)CCC(F)(F)C(F)(F)C(F)(F)C(F)(F)C(F)(F)C(F)(F)F	inactive
NCC(F)(F)C(F)(F)C(F)(F)C(F)(F)F	inactive
OC(O)(C(F)C(O)(O)C(F)(F)F)C(F)(F)F	inactive
O=C(Cl)C(F)(F)C(F)(F)C(F)(F)C(=O)Cl	inactive

read-out: Interferon-inducible T-cell alpha chemoattractant (ITAC), CXCL11 (gene 6373); experiment: BSK_BE3C_ITAC: BioMAP Diversity Plus: BE3C Assay for Interferon-inducible T-cell alpha chemoattractant (ITAC) Biomarker Activity (AID 2284279); conditions: primary human bronchial epithelial cells
Outline: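 The assay measures I-TAC levels by ELISA in human primary bronchial epithelial cell cultures 24 hours after chemical treatment. Values reflect signal increase over the DMSO baseline.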

Compound	outcome
FC(F)C(F)(F)COCC1CO1 (stereo not given)	inactive
FC(F)(F)C(F)(F)C(F)(F)C(F)(F)C(F)(F)C(F)(F)I	inactive
FC(F)(F)COC(OCC(F)(F)F)OCC(F)(F)F	inactive
OCCC(F)(F)C(F)(F)C(F)(F)C(F)(F)F	inactive
C[Si](C)(C)C(F)(F)C(F)(F)C(F)(F)F	inactive
FC(F)=C(F)C(F)(F)C(F)(F)C(F)(F)C(F)(F)C(F)(F)C(F)(F)F	inactive
O=S(=O)(O)CCC(F)(F)C(F)(F)C(F)(F)C(F)(F)C(F)(F)C(F)(F)F	inactive
NCC(F)(F)C(F)(F)C(F)(F)C(F)(F)F	inactive
OC(O)(C(F)C(O)(O)C(F)(F)F)C(F)(F)F	inactive
O=C(Cl)C(F)(F)C(F)(F)C(F)(F)C(=O)Cl	inactive
